Reference: PubChem BioAssay (NCI)
“And” between values parts separate entries of the source, which are not always exact repeats. Equal entries are not always repeated. Compounds without any hit were thinned out: in the full panel of roughly 83,000, 20% have a hit.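 Results are percent growth after 48 hours of single-concentration exposure. 100 means growth as in untreated cells, lower positive values show inhibition; negative values down to -100 show cell death.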 The source made the active and inactive calls. How the source made its calls: active means growth percent below 10; inactive means the rest.

Columns and labels:
Assay in all cases: NCI-60 one-dose screen, 48 h (100 = growth as untreated, 0 = no growth, -100 = all killed)
Settings in all cases: 10 µM unless noted
[1] = system: NCI-H23 lung
[2] = system: NCI-H226 lung
[3] = system: NCI-H322M lung
[4] = system: HOP-62 NSCLC
[5] = system: NCI-H460 lung
[6] = system: HOP-92 NSCLC
[7] = system: NCI-H522 lung
[8] = system: A549/ATCC NSCLC
[9] = system: 786-0 renal
[10] = system: COLO 205 colon
[11] = system: DU-145 prostate
[12] = system: K-562 leukemia
[13] = system: MALME-3M melanoma
[14] = system: MDA-MB-231 breast
[15] = system: RXF 393 renal
[16] = system: SF-268 CNS
[17] = system: SF-295 CNS
[18] = system: SF-539 CNS
[19] = system: UACC-257 melanoma
[20] = system: M14 melanoma

Structure (SMILES): COc1ccc(NC(=S)Nc2ccccn2)cc1
- growth [1]: 96% (inactive)
- growth [2]: 86.2% (inactive)
- growth [3]: 97% (inactive)
- growth [4]: 97.9% (inactive)
- growth [5]: 100% (inactive)
- growth [6]: 77% (inactive)
- growth [7]: 98.4% (inactive)
- growth [8]: 101% (inactive)
- growth [9]: 90.4% (inactive)
- growth [10]: 110% (inactive)
- growth [11]: 93% (inactive)
- growth [12]: 87.1% (inactive)
- growth [13]: 80.6% (inactive)
- growth [14]: 99% (inactive)
- growth [15]: 121% (inactive)
- growth [16]: 90.7% (inactive)
- growth [17]: 94.6% (inactive)
- growth [18]: 109% (inactive)
- growth [19]: 104% (inactive)

Structure (SMILES): Cn1cc(-c2cc3c(Nc4ccc(CC(=O)Nc5cc(C(C)(C)C)on5)cc4)ncnc3[nH]2)cn1
- growth [1]: -34% (active) and -14% (active)
- growth [2]: -2.21% (active) and -21.5% (active)
- growth [3]: -15.1% (active) and -11.4% (active)
- growth [4]: -11.3% (active) and -15.3% (active)
- growth [5]: -4.56% (active) and 3.41% (active)
- growth [6]: 5.01% (active) and -5.97% (active)
- growth [7]: -35.7% (active) and -46.8% (active)
- growth [8]: 4.17% (active) and 8.31% (active)
- growth [9]: 5.07% (active) and 3.24% (active)
- growth [10]: -36.6% (active) and -33.4% (active)
- growth [11]: -15% (active) and -3.89% (active)
- growth [12]: 4.78% (active) and 3.56% (active)
- growth [13]: -50.5% (active) and -22.7% (active)
- growth [14]: -6.46% (active) and -3.49% (active)
- growth [15]: -51.7% (active) and -45.7% (active)
- growth [16]: -27.7% (active) and -23.3% (active)
- growth [17]: -0.861% (active) and 7.57% (active)
- growth [18]: -49.9% (active) and -49% (active)
- growth [19]: -11.9% (active) and -15.9% (active)
- growth [20]: -34.2% (active) and -49.5% (active)

Structure (SMILES): COc1ccc(-c2cn[nH]c2-c2cc(OC)c(OC)c(OC)c2)cc1N
- growth [1]: 22.5% (inactive) and 28.3% (inactive)
- growth [2]: 69.4% (inactive) and 50.2% (inactive)
- growth [3]: 45.3% (inactive) and 36.2% (inactive)
- growth [4]: 52.2% (inactive) and 35.6% (inactive)
- growth [5]: 4.87% (active) and 8.68% (active)
- growth [6]: 53.9% (inactive) and 22.5% (inactive)
- growth [7]: 0.102% (active) and 3.18% (active)
- growth [8]: 12.4% (inactive) and 23% (inactive)
- growth [9]: 18.1% (inactive) and 25.6% (inactive)
- growth [10]: -55.7% (active) and -53.2% (active)
- growth [11]: 13.8% (inactive) and 3.66% (active)
- growth [12]: 11% (inactive) and 11.5% (inactive)
- growth [13]: 78.7% (inactive) and 44.3% (inactive)
- growth [14]: 22.9% (inactive) and 14.6% (inactive)
- growth [15]: 19.3% (inactive)
- growth [16]: 26.5% (inactive) and 48.8% (inactive)
- growth [17]: 3.28% (active) and 17.5% (inactive)
- growth [18]: 1.73% (active) and -4.41% (active)
- growth [19]: 66.7% (inactive)
- growth [20]: 10.5% (inactive) and 15% (inactive)

Structure (SMILES): Cn1cnc([N+](=O)[O-])c1Sc1ncnc2nc[nH]c12
- growth [1]: 72.9% (inactive) and 79.9% (inactive)
- growth [2]: 51.2% (inactive) and 72.4% (inactive)
- growth [3]: 55.1% (inactive) and 47.5% (inactive)
- growth [4]: 37.2% (inactive) and 20.8% (inactive)
- growth [5]: 70.4% (inactive) and 69% (inactive)
- growth [6]: 60.7% (inactive) and 61.4% (inactive)
- growth [7]: 65.1% (inactive) and 85.9% (inactive)
- growth [8]: 82% (inactive) and 107% (inactive)
- growth [9]: 36.2% (inactive)
- growth [10]: 94.5% (inactive) and 112% (inactive)
- growth [11]: 44.5% (inactive)
- growth [12]: 20.4% (inactive) and 23.6% (inactive)
- growth [13]: 75.5% (inactive) and 93.8% (inactive)
- growth [14]: 31.3% (inactive) and 57.8% (inactive)
- growth [15]: 79.5% (inactive) and 94.4% (inactive)
- growth [16]: 69.1% (inactive) and 49.2% (inactive)
- growth [17]: 33.5% (inactive) and 31.1% (inactive)
- growth [18]: 37.8% (inactive) and 33.3% (inactive)
- growth [19]: 73.4% (inactive) and 98.4% (inactive)
- growth [20]: 30.3% (inactive) and 21.4% (inactive)
